Screening data (PubChem)
DT40 TDP1 CPT – growth inhibition of DT40 Tdp1-/-;hTDP1 cells with camptothecin (screen for TDP1 inhibitors); chicken DT40 Tdp1-/-;hTDP1 cells + 20 nM CPT, ATP luminescence, 48 h; Potency, µM (titrated, usually from 46.2 µM), for the others: top-dose activity change, negative = growth inhibition, most hits filed as inhibitors; 420,000 tested, 12% active; also: potency is read from the fitted curve at half-maximal effect; nearly all actives have a fitted effect of over 55% in size
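Cell growth measured by CellTiter-Glo luminescence after a minimum 48 h, 37 C compound exposure with 20 nM CPT in Tdp1-knockout DT40 cells stably expressing hTDP1, seeded 400/well; qHTS titration format.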
Gal4-VP16 FLuc – counter-screen for ROR gamma inhibitors: Gal4-VP16 reporter; Drosophila S2 Gal4-VP16 UAS-luciferase, luminescence, 20 h; Potency, µM (series often up to 53.6 µM), without a hit: at the highest dose activity, negative = inhibition, hits mostly inhibitors; 310,000 tested, 3.5% active;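 also: Gal4-VP16 expression switched on by copper sulfate through the metallothionein promoter; potency is read from the fitted curve at half-maximal effect; nearly all actives have a fitted effect of over 50% in size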
IL-1B inflam inh – blocks inflammasome-driven IL-1 beta release; THP-1 LPS/ATP IL-1B secretion, AlphaLISA, 16 h; active compounds read low; 360,000 tested, 4.7% active; activity change, % at 57.5 µM; in the data active = activity change below about -50%; inconclusive = mostly about -30% to -49%
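THP-1 cells pretreated 1 hr with compounds (up to 57.5 uM final), then stimulated with LPS (250 ng/mL final) plus ATP (1.25 mM final); secreted IL-1B measured by AlphaLISA after 16 hr, decreased signal indicating inhibition.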
TDP1 cell noCPT – qHTS for Inhibitors of human tyrosyl-DNA phosphodiesterase 1 (TDP1): qHTS in cells in absence of CPT | DT40 Tdp1-/- hTDP1 cells, no CPT, ATP luminescence, 48 h | Potency, µM (doses to about 46.2 µM), for inactives: at the highest dose activity change, negative = growth inhibition, most hits filed as inhibitors | 420,000 tested, 15% active | AID 686978, 2013; also: potency is read from the fitted curve at half-maximal effect; nearly all actives have a fitted effect of over 55% in size
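A cellular qHTS used chicken DT40 cells lacking endogenous Tdp1 but carrying stably transfected human TDP1. Compounds were applied without camptothecin, and cell growth kinetics were judged by ATP-dependent luminescence after ≥48 hr.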
LDHA inh – blocks human lactate dehydrogenase A; purified LDHA, NADH/diaphorase-resazurin fluorescence; active compounds read low; activity change, % (values are at about 110 or 230 µM); 480,000 tested, 0.15% active; AID 1347041; in the data active = activity change below about -30%; inconclusive = mostly about -25% to -30%;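 also: plate controls were DMSO wells for no effect and wells without enzyme for full effect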
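Human LDH5 at 2 nM final in Tris HCl pH 7.4 with 0.06 mM NADH and 0.2 mM pyruvate, reacted 5 minutes at room temperature. Remaining NADH coupled via diaphorase/resazurin; resorufin fluorescence read at 0 and 20 minutes, normalized to enzyme-free and DMSO wells.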
RORgamma inh – blocks mouse ROR gamma transcriptional activity; Drosophila S2 Gal4-RORgamma UAS-luciferase reporter, 20 h; Potency, µM (series often up to 53.6 µM), for the others: at the top dose activity change, negative = inhibition, actives largely listed as inhibitors; 310,000 tested, 5.4% active; also: potency is read from the fitted curve at half-maximal effect; nearly all actives have a fitted effect of over 60% in size
Target sequence (P51450 whole entry, looked up, the tested form may be a part): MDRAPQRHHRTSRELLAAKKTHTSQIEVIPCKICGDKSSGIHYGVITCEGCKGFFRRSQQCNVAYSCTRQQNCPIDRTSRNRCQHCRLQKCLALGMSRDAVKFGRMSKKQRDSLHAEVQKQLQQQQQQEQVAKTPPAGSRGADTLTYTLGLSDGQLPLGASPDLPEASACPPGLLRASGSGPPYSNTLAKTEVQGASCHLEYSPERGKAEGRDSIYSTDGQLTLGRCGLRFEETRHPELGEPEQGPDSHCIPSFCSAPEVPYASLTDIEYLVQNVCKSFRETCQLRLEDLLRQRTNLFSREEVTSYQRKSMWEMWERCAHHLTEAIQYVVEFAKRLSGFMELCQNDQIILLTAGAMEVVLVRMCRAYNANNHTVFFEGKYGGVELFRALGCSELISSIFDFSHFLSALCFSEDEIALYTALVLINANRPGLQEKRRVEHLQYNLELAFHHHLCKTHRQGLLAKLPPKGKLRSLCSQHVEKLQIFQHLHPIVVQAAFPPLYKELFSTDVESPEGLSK
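A Gal4/UAS one-hybrid system in insect cells: metallothionein-promoter Gal4–ROR gamma fusion plus Photinus luciferase reporter. Copper sulfate 700 uM final, 20 hr ambient incubation, luminescent detection after 10 min with reagent.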
An asterisk follows results filed as active. Shown are actives, neighbours in structure and some others; about 18% of the full set was active somewhere. Unless noted, calls follow the shape of the dose curve; as a rule, active = well fitted curve in the direction sought with a large enough effect; inconclusive = small, poorly fitted or top-dose-only effect, or another doubt; inactive = no such curve, though single readings can be large; an effect the other way counts as inactive or inconclusive. Unless noted, % is scaled to controls: 0 for no effect and ±100 for the full control effect.

CCCOc1ccc(CCC(=O)N/N=C/c2ccncc2)cc1 was read as DT40 TDP1 CPT 26µM*, Gal4-VP16 FLuc inconclusive, IL-1B inflam inh 46, TDP1 cell noCPT inconclusive, LDHA inh -2 and RORgamma inh -27%.
Cc1ccc(NC(=O)c2ccccc2C(F)(F)F)c(F)c1 was read as LDHA inh 2.
O=C1c2cccc3c(N4CCCCC4)ccc(c23)C(=O)N1c1ccccc1O was read as DT40 TDP1 CPT 13µM*, Gal4-VP16 FLuc inconclusive, IL-1B inflam inh -25, TDP1 cell noCPT 21µM*, LDHA inh 1 and RORgamma inh 1%.
`CCN(CC)C(CNC(=O)c1nc(-c2ccccc2)oc1C)c1ccccc1` (stereo unspecified) gave LDHA inh -24.
COc1ccc(C(=O)OCC(=O)N2CCc3ccccc3C2)cc1OC was read as DT40 TDP1 CPT inconclusive, IL-1B inflam inh 0, TDP1 cell noCPT -18% and LDHA inh -1.
Screening O=c1c2ccccc2oc2nc(-c3cccs3)n(CCc3ccccc3)c(=O)c12 returned Gal4-VP16 FLuc -1% and RORgamma inh -4%.
`Nc1sccc1C(=O)NCc1ccccc1` gave DT40 TDP1 CPT -116%, IL-1B inflam inh 7, TDP1 cell noCPT 15µM* and LDHA inh 1.
`CCN(CC)c1ccc(NS(=O)(=O)c2ccc(C3CCCCC3)cc2)cc1C(=O)O` gave LDHA inh 11.
For CN(CCC#N)C(=O)COC(=O)c1c2c(nc3ccccc13)/C(=C/c1ccco1)CC2 the results were DT40 TDP1 CPT inconclusive, Gal4-VP16 FLuc -2%, IL-1B inflam inh -58*, TDP1 cell noCPT inconclusive, LDHA inh 14 and RORgamma inh inconclusive.
`COc1ccc([N+](=O)[O-])cc1C1NN=C(c2ccccc2O)S1` (stereo unspecified) gave DT40 TDP1 CPT 3.7µM*, Gal4-VP16 FLuc -12%, IL-1B inflam inh 32, TDP1 cell noCPT 3.3µM*, LDHA inh -1 and RORgamma inh -45%.
Screening O=C(c1ccc(S(=O)(=O)N2CCOCC2)cc1)N(c1ccccn1)C1CCCCC1 returned DT40 TDP1 CPT inconclusive, Gal4-VP16 FLuc -12%, IL-1B inflam inh 10, TDP1 cell noCPT inconclusive, LDHA inh -18 and RORgamma inh 17%.
For CN1CCN(C(=O)c2cc(-c3ccccn3)nc3ccccc23)CC1 the results were LDHA inh 7.
O=C(/C=C/c1ccccc1Cl)N1CCC(c2nc3ccccc3o2)CC1 was read as DT40 TDP1 CPT inconclusive, TDP1 cell noCPT 21µM* and LDHA inh 1.
`CN(C)c1nc(N)c2ncc(=S)[nH]c2n1` gave DT40 TDP1 CPT 0%, Gal4-VP16 FLuc -6%, IL-1B inflam inh -65*, TDP1 cell noCPT -18%, LDHA inh 10 and RORgamma inh -38%.
CCCCNC1C2CC3CC1CC(C2)C3NCCCC (stereo unspecified) was read as LDHA inh 4.
For COc1ccc(NC(=O)NCc2nc(-c3ccc(OC)cc3)oc2C)cc1 the results were LDHA inh 2.
For COc1cc(OC)c(/C=C/c2ccccn2)c(OC)c1 the results were DT40 TDP1 CPT 3.2µM* and TDP1 cell noCPT 2.8µM*.
`COc1ccc(Cl)cc1NC(=O)CCCN1C(=O)C(c2ccccc2)Oc2cccnc21` (stereo unspecified) gave DT40 TDP1 CPT 18µM*, TDP1 cell noCPT 23µM* and LDHA inh 5.
Screening COc1cc2c(cc1NC(=O)C(C)Oc1ccccc1)oc1ccccc12 (stereo unspecified) returned DT40 TDP1 CPT 15µM*, TDP1 cell noCPT inconclusive and LDHA inh 1.
Screening NS(=O)(=O)c1ccc(N2N=C(c3ccccc3)CC2c2cccc(F)c2)cc1 (stereo unspecified) returned DT40 TDP1 CPT inconclusive, Gal4-VP16 FLuc -14%, IL-1B inflam inh inconclusive, TDP1 cell noCPT -23%, LDHA inh 0 and RORgamma inh 38%.
Cn1nc(-c2ccc(C(=O)NCC3CCCO3)cc2)c2ccccc2c1=O (stereo unspecified) was read as DT40 TDP1 CPT inconclusive, Gal4-VP16 FLuc -10%, IL-1B inflam inh 30, TDP1 cell noCPT inconclusive, LDHA inh 0 and RORgamma inh -5%.
`Cc1ccccc1CC1(C)C(=O)Nc2ccc(S(=O)(=O)NC3CCCCC3)cc21` (stereo unspecified) gave DT40 TDP1 CPT inconclusive, IL-1B inflam inh 63, TDP1 cell noCPT 21µM* and LDHA inh -3.
Nc1c2c(nc3sc4c(c13)CCCC4)CCCCCC2 was read as DT40 TDP1 CPT inconclusive, Gal4-VP16 FLuc -9%, IL-1B inflam inh 32, TDP1 cell noCPT 13µM*, LDHA inh -2 and RORgamma inh -26%.
`CCC(=O)Nc1nonc1-c1nc2ccccc2n1CC(C)C` gave DT40 TDP1 CPT 23µM*, Gal4-VP16 FLuc 1%, IL-1B inflam inh -20, TDP1 cell noCPT 23µM*, LDHA inh -10 and RORgamma inh inconclusive.
For COc1ccc(CC(=O)Nc2ccc(C)c(S(=O)(=O)N3CCCCCC3)c2)cc1 the results were DT40 TDP1 CPT inconclusive, IL-1B inflam inh inconclusive, TDP1 cell noCPT inconclusive and LDHA inh 0.
For O=C(NCCCN1CCCC1=O)c1cc(-c2ccc(F)cc2)nc2ccccc12 the results were DT40 TDP1 CPT inconclusive, IL-1B inflam inh 5, TDP1 cell noCPT 26µM* and LDHA inh -3.
Screening CCCCNc1ccc(C(CC(N)=O)NC(=O)c2ccccc2)cc1[N+](=O)[O-] (stereo unspecified) returned DT40 TDP1 CPT 18µM*, Gal4-VP16 FLuc 1%, IL-1B inflam inh -12, TDP1 cell noCPT 15µM*, LDHA inh -4 and RORgamma inh 8%.
For COC(=O)c1ccc(COC(=O)c2cc(C(C)=O)c[nH]2)cc1 the results were LDHA inh -13.
